Data published in PubChem BioAssay AID1159580 (chemical genetic matrix, 2015).
The whole screen tested about 5,500 compounds, of which about 2,000 (36%) were called active. Inconclusive results (about 18%) are left out. Rule as the data show it: active = normalized growth mostly below about 0.91 (no sharp cut-off); inconclusive = no clear call, values can overlap the other calls; inactive = mostly above about 0.92. The list shows a part of the results.

Experiment: chemical genetic growth profiling, strain panel (AID 1159580);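 also: tested at 20 µM; growth read once vehicle control cultures reached saturation at 30 °C; 1 = growth at the plate median or of vehicle wells; lower values mean less growth of the strain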
Conditions: growth OD

Measured: normalized growth

CN(C)CCOC(=O)C(c1ccccc1)C1(O)CCCC1 (centres undefined)
inactive: S. cerevisiae deletion strains, locus YJR075W, strain HOC1, stronger effect = lower value 1.01 | S. cerevisiae deletion strains, locus YKL009W, strain mrt4, stronger effect = lower value 1.02 | S. cerevisiae deletion strains, locus YKL068W, stronger effect = lower value 1.01 | S. cerevisiae deletion strains, locus YKL085W, strain MDH1 (second series), stronger effect = lower value 1.04 | S. cerevisiae deletion strains, locus YKL085W, strain MDH1, stronger effect = lower value 1.04 | S. cerevisiae deletion strains, locus YKL160W, strain elf1, stronger effect = lower value 0.988 | S. cerevisiae deletion strains, locus YKR001C, strain vps1, stronger effect = lower value 1.03 | S. cerevisiae deletion strains, locus YKR026C, strain gcn3, stronger effect = lower value 0.973 | S. cerevisiae deletion strains, locus YKR091W, strain srl3, stronger effect = lower value 0.982 | S. cerevisiae deletion strains, locus YLL001W, strain dnm1, stronger effect = lower value 0.957 | S. cerevisiae deletion strains, locus YLL026W, stronger effect = lower value 0.985 | S. cerevisiae deletion strains, locus YLL041C, strain sdh2, stronger effect = lower value 0.99 | S. cerevisiae deletion strains, locus YLR027C, strain aat2, stronger effect = lower value 0.985 | S. cerevisiae deletion strains, locus YLR039C, strain RIC1, stronger effect = lower value 1.04 | S. cerevisiae deletion strains, locus YLR058C, strain SHM2, stronger effect = lower value 1.01 | S. cerevisiae deletion strains, locus YLR102C, strain apc9, stronger effect = lower value 1 | S. cerevisiae deletion strains, locus YLR113W, strain HOG1, stronger effect = lower value 1.01 | S. cerevisiae deletion strains, locus YLR221C, strain rsa3, stronger effect = lower value 1.03 | S. cerevisiae deletion strains, locus YLR258W, strain gsy2, stronger effect = lower value 1.01 | S. cerevisiae deletion strains, locus YLR262C, strain YPT6 (second series), stronger effect = lower value 0.995 | S. cerevisiae deletion strains, locus YLR262C, strain YPT6, stronger effect = lower value 1.05 | S. cerevisiae deletion strains, locus YLR268W, strain sec22, stronger effect = lower value 1.01 | S. cerevisiae deletion strains, locus YLR320W, strain mms22, stronger effect = lower value 1.02 | S. cerevisiae deletion strains, locus YLR330W, strain CHS5, stronger effect = lower value 1 | S. cerevisiae deletion strains, locus YLR342W, strain FKS1 (second series), stronger effect = lower value 0.999 | S. cerevisiae deletion strains, locus YLR342W, strain FKS1, stronger effect = lower value 0.958 | S. cerevisiae deletion strains, locus YLR357W, strain rsc2, stronger effect = lower value 0.962 | S. cerevisiae deletion strains, locus YLR370C, strain arc18, stronger effect = lower value 0.995 | S. cerevisiae deletion strains, locus YLR371W, strain rom2, stronger effect = lower value 1.01 | S. cerevisiae deletion strains, locus YLR384C, strain iki3, stronger effect = lower value 0.985 | S. cerevisiae deletion strains, locus YLR418C, strain cdc73, stronger effect = lower value 1.05 | S. cerevisiae deletion strains, locus YML016C, strain PPZ1, stronger effect = lower value 1 | S. cerevisiae deletion strains, locus YML032C, strain rad52, stronger effect = lower value 1 | S. cerevisiae deletion strains, locus YML120C, strain ndi1, stronger effect = lower value 0.988 | S. cerevisiae deletion strains, locus YML124C, strain tub3, stronger effect = lower value 1.01 | S. cerevisiae deletion strains, locus YMR058W, strain fet3, stronger effect = lower value 0.991 | S. cerevisiae deletion strains, locus YMR078C, strain ctf18, stronger effect = lower value 1.03 | S. cerevisiae deletion strains, locus YMR125W, strain sto1, stronger effect = lower value 0.989 | S. cerevisiae deletion strains, locus YMR129W, stronger effect = lower value 0.986 | S. cerevisiae deletion strains, locus YMR205C, strain PFK2, stronger effect = lower value 0.993 | S. cerevisiae deletion strains, locus YMR223W, strain ubp8, stronger effect = lower value 1.02 | S. cerevisiae deletion strains, locus YMR231W, strain pep5, stronger effect = lower value 0.975 | S. cerevisiae deletion strains, locus YMR307W, strain GAS1, stronger effect = lower value 1.06 | S. cerevisiae deletion strains, locus YNL067W, strain RPL9B, stronger effect = lower value 1.02 | S. cerevisiae deletion strains, locus YNL071W, strain lat1, stronger effect = lower value 1.01 | S. cerevisiae deletion strains, locus YNL153C, strain GIM3, stronger effect = lower value 1.01 | S. cerevisiae deletion strains, locus YNL183C, strain NPR1, stronger effect = lower value 0.944 | S. cerevisiae deletion strains, locus YNL209W, strain ssb2, stronger effect = lower value 1.02 | S. cerevisiae deletion strains, locus YNL233W, strain BNI4, stronger effect = lower value 1.01 | S. cerevisiae deletion strains, locus YNL248C, strain rpa49, stronger effect = lower value 1.03 | S. cerevisiae deletion strains, locus YNL250W, strain rad50, stronger effect = lower value 1.01 | S. cerevisiae deletion strains, locus YNL271C, strain bni1, stronger effect = lower value 1.02 | S. cerevisiae deletion strains, locus YNL298W, strain CLA4, stronger effect = lower value 1.03 | S. cerevisiae deletion strains, locus YNL307C, strain MCK1, stronger effect = lower value 1.02 | S. cerevisiae deletion strains, locus YNL322C, strain KRE1 (second series), stronger effect = lower value 0.985 | S. cerevisiae deletion strains, locus YNL322C, strain KRE1, stronger effect = lower value 0.982 | S. cerevisiae deletion strains, locus YNR049C, strain mso1, stronger effect = lower value 0.987 | S. cerevisiae deletion strains, locus YNR052C, strain pop2, stronger effect = lower value 1.01 | S. cerevisiae deletion strains, locus YOL006C, strain TOP1, stronger effect = lower value 1.04 | S. cerevisiae deletion strains, locus YOL012C, strain htz1 1.15 | S. cerevisiae deletion strains, locus YOL147C, strain pex11, stronger effect = lower value 1.01 | S. cerevisiae deletion strains, locus YOR001W, strain rrp6, stronger effect = lower value 0.97 | S. cerevisiae deletion strains, locus YOR061W, strain CKA2, stronger effect = lower value 1.01 | S. cerevisiae deletion strains, locus YOR069W, strain VPS5, stronger effect = lower value 1.01 | S. cerevisiae deletion strains, locus YOR070C, strain gyp1, stronger effect = lower value 0.997 | S. cerevisiae deletion strains, locus YOR080W, strain dia2, stronger effect = lower value 0.981 | S. cerevisiae deletion strains, locus YOR083W, strain WHI5, stronger effect = lower value 0.952 | S. cerevisiae deletion strains, locus YOR106W, strain vam3, stronger effect = lower value 0.993 | S. cerevisiae deletion strains, locus YOR136W, strain idh2, stronger effect = lower value 1.02 | S. cerevisiae deletion strains, locus YOR144C, strain elg1, stronger effect = lower value 1.01 | S. cerevisiae deletion strains, locus YOR184W, strain ser1, stronger effect = lower value 1.02 | S. cerevisiae deletion strains, locus YOR231W, strain MKK1, stronger effect = lower value 0.997 | S. cerevisiae deletion strains, locus YOR265W, strain rbl2, stronger effect = lower value 0.998 | S. cerevisiae deletion strains, locus YOR270C, strain vph1, stronger effect = lower value 0.957 | S. cerevisiae deletion strains, locus YOR290C, strain snf2, stronger effect = lower value 1.02 | S. cerevisiae deletion strains, locus YOR316C, strain cot1, stronger effect = lower value 1.02 | S. cerevisiae deletion strains, locus YPL051W, strain arl3, stronger effect = lower value 1.02 | S. cerevisiae deletion strains, locus YPL055C, strain LGE1, stronger effect = lower value 1.01 | S. cerevisiae deletion strains, locus YPL078C, strain atp4, stronger effect = lower value 0.961 | S. cerevisiae deletion strains, locus YPL106C, strain sse1, stronger effect = lower value 1.01 | S. cerevisiae deletion strains, locus YPL240C, strain hsp82, stronger effect = lower value 1.01 | S. cerevisiae deletion strains, locus YPL241C, strain CIN2, stronger effect = lower value 0.988 | S. cerevisiae deletion strains, locus YPL256C, strain CLN2, stronger effect = lower value 0.984 | S. cerevisiae deletion strains, locus YPR119W, strain clb2, stronger effect = lower value 1.01 | S. cerevisiae deletion strains, locus YPR141C, strain kar3, stronger effect = lower value 1.03 | S. cerevisiae deletion strains, locus YPR163C, strain tif3, stronger effect = lower value 1.02 | S. cerevisiae deletion strains, locus YPR167C, strain met16, stronger effect = lower value 1.01 | S. cerevisiae deletion strains, strain wtn01, stronger effect = lower value 1.01 | S. cerevisiae strains, strain wild type, stronger effect = lower value 1
